POLK inh = inhibitors of human DNA polymerase kappa; 400,000 tested, 0.53% active; Potency, µM (highest dose often 107 µM), for inactives: at the highest dose activity, negative = inhibition, most hits filed as inhibitors; Q9UBT6; purified Pol kappa, fluorescent DNA synthesis assay, 10 min; AID 588579; also: % is scaled to controls: 0 for no effect and ±100 for the full control effect
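50 nM final substrate added after 15 min RT preincubation of 10 nM Pol kappa with compound; fluorescence read at 0 and 10 min.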
Pol iota inh = inhibitors of human DNA polymerase iota | Q9UNA4 | Pol iota fluorescent replication assay, 10 min | Potency, µM (highest dose often 115 µM), for the others: at the top dose activity, negative = inhibition, usual class: inhibitors | 390,000 tested, 1% active | AID 588590
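Pol iota at 10 nM preincubated 15 min with compounds at room temperature; reaction started with fluorescent substrate, 50 nM final. Fluorescence read kinetically at 0 and 10 min; buffer-only wells as negative control.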
APE1 inh = APE1 (human) endonuclease inhibition | P27695 | recombinant APE1, TAMRA/BHQ-2 abasic DNA cleavage fluorescence | Potency, µM (series often up to 65.8 µM), for inactives: at the top dose activity change, negative = inhibition, most hits filed as inhibitors | 350,000 tested, 0.35% active;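 also: plate controls were vehicle for no effect and reference inhibitor for full effect; nearly all actives have a fitted effect of over 55% in size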
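APE1 at 0.75 nM preincubated 15 min at room temperature with compound. Reaction then started with 50 nM double-stranded THF-abasic substrate labelled with TAMRA/BHQ-2, and 525/598 nm fluorescence read kinetically. Activity taken as third-minus-first read difference, normalized to DMSO and NSC13755 controls.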
Pol beta inh = inhibitors of human DNA polymerase beta; Pol beta primer extension/strand displacement, fluorescence kinetic; 340,000 tested, 1.3% active; P06746; Potency, µM (top dose mostly 114 µM), for the others: at the highest dose activity change, negative = inhibition, actives largely listed as inhibitors; also: % is scaled to controls: 0 for no effect and ±100 for the full control effect
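Preincubation: enzyme (10 nM) with compound, 15 min, RT. Reaction: substrate added to 50 nM final. Reads: 0 and 10 min. Analysis: normalized, Hill fit.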
L3MBTL1 inh = inhibitors of human L3MBTL1; Potency, µM (series often up to 57.1 µM), without a hit: at the top dose activity, negative = inhibition, actives largely listed as inhibitors; 230,000 tested, 0.66% active; Q9Y468; AlphaScreen L3MBTL1–H3K9me1 peptide binding; also: % is scaled to controls: 0 for no effect and ±100 for the full control effect; nearly all actives have a fitted effect of over 60% in size
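AlphaScreen assay: L3MBTL1 (50 nM final) was preincubated 30 min at room temperature with biotinylated H3(1-15)K9me1 peptide (75 nM final), then 30 min with library compounds; streptavidin donor and nickel chelate acceptor beads (10 ug/mL final) added, 30 min dark.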
Pol eta inh = inhibitors of human DNA polymerase eta | 390,000 tested, 1.2% active | recombinant Pol eta, fluorescent DNA replication assay | AID 588591 | Potency, µM (doses to about 114 µM), inactives show at the highest dose activity change, negative = inhibition, usual class: inhibitors; also: % is scaled to controls: 0 for no effect and ±100 for the full control effect
Target sequence (Q9Y253 whole entry, looked up): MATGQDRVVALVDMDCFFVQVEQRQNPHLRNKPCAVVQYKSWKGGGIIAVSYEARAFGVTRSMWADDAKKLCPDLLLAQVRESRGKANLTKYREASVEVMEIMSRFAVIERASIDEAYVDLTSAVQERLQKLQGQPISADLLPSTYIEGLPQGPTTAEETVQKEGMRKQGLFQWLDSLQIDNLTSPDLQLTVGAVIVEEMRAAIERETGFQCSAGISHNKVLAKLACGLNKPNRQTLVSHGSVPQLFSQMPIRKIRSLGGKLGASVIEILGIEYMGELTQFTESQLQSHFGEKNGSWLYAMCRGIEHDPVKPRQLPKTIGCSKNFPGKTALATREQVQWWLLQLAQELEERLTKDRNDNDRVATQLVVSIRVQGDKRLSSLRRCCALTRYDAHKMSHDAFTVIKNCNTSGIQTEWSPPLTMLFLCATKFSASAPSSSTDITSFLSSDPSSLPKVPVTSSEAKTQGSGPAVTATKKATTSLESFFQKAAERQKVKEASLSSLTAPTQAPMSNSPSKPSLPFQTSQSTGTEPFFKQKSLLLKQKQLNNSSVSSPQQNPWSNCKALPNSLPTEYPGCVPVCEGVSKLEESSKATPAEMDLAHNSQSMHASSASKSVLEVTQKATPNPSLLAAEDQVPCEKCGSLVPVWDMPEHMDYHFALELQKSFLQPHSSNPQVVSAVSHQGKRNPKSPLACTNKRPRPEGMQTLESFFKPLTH
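Pol eta at 10 nM preincubated with compounds 15 min at room temperature; reaction started with fluorescent substrate (50 nM final) and read kinetically at 0 and 10 min.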
* marks the source's active call; other numbers are inactive results; ? = inconclusive; . = no result shown; ! = not active in a repeat; [ ] = remark or other dose. Compounds with a hit are over-represented: about 2.5% of the library has one in this group of screens. Calls follow the shape of the dose curve; as a rule, active = well fitted curve in the direction sought with a large enough effect; inconclusive = small, poorly fitted or top-dose-only effect, or another doubt; inactive = no such curve, though single readings can be large; an effect the other way counts as inactive or inconclusive. Potency is read from the fitted curve at half-maximal effect.

SMILES	POLK inh	Pol iota inh	APE1 inh	Pol beta inh	L3MBTL1 inh	Pol eta inh
CC/C(C)=N/Nc1nc2c(c(=O)[nH]c(=O)n2C)n1Cc1ccccc1	-36%	16µM*	20%	?	.	?
CC(=O)c1ccccc1NC(=O)COC(=O)c1cc2ccccc2[nH]1	-15%	-13%	-2%	.	1%	8%
CCCCSCCCNC(=O)CN1C(=O)COc2ccc(S(=O)(=O)N3CCCC3)cc21	-14%	13%	.	2%	.	-12%
Cc1ccc2oc(=O)c3cc(C(=O)NCCCN4CCc5ccccc5C4)sc3c2c1	-10%	46%	16%	41%	-6%	-15%
CC(C)(C)n1ncc2c(=O)n(Cc3cc(C(F)(F)F)ccc3Cl)cnc21	-8%	15%	1%	.	.	.
COc1cc(/C=N/NC(=O)Cc2nnc(NC(=O)c3ccccc3)s2)ccc1O	-3%	45%	5%	?	.	-19%
COc1ccc2c(c1)-c1nc(/N=C/c3ccccc3O)sc1CC2	-12%	12%	-14%	0%	-9%	-17%
FC(F)(F)c1ccccc1Cl	.	.	11%	.	.	.
O=C(CCc1nnc2ccc(NCc3ccco3)nn12)Nc1ccccc1F	-23%	?	78%	?	.	?
CCOC(=O)c1c2c3c(c(Cl)ccc3[nH]c1=O)C(=O)c1ccccc1-2	?	?	?	?	-25%	79µM*
COc1ccc(-n2nc(C(=O)Nc3ccc(C(C)=O)cc3)nc2-c2ccccc2)cc1	-4%	45%	.	-20%	.	-15%
COc1ccc(NC(=O)/C(C#N)=C/c2ccc(-c3ccccc3C(=O)O)o2)cc1	-22%	18%	7%	23%	4%	-17%
O=[N+]([O-])c1ccc(-c2c[nH]c(=S)[nH]2)cc1	?	?	3%	?	?	40µM*
O=S(=O)(Nc1nc2ccccc2nc1NCc1ccco1)c1ccc(Cl)cc1	-4%	?	?	?	-3%	?
COc1ccc(OC)c(S(=O)(=O)Nc2cc3c4c(c2)C(C)C(=O)N4CCC3)c1 (configuration not stated)	4%	59%	6%	.	0%	2%
Cc1oc(C)c2c(=O)cc(-c3ccc4c(c3)OCO4)cc(OC(=O)c3ccccc3Cl)c12	?	79µM*	.	18µM*	.	?
CCc1ccc(CNC(=O)c2cc3c(=O)n(Cc4cccs4)ccc3nc2C)cc1	-19%	?	.	50µM*	.	11%
N#CC(C#N)=Cc1ccc(-c2ccc(S(=O)(=O)N=C(N)N)cc2)o1	-19%	?	0%	7%	-10%	20µM*
Cc1ccc(NC(=O)c2ccc3c(c2)C(=O)N(c2ccccc2C)C3=O)nc1	-12%	4%	-10%	.	1%	-13%
COc1ccc(-c2cc3nc4n(c(=O)c3s2)CCC4)cc1	-1%	-5%[58.9 µM]	1%	-16%	-7%	-4%
C/C(=N\NC(=O)c1cc(-c2cccs2)nc2ccccc12)c1ccccn1	-21%	10%	-2%	-2%	28µM*	-20%
O=C(CSc1nc2c(sc3ccccc32)c(=O)n1CCO)NCc1ccco1	?	?	-2%	45µM*	-13%	?
Cc1sc(-n2c(C)cc(C=O)c2C)c(C(=O)O)c1C	-25%	35µM*	-8%	?	.	50µM*
CC(C)CCCC(C)C1CC(=O)C2=C3CCC4CC(O)CCC4(C)C3CCC21C (configuration not stated)	1%[19.4 µM]	.	.	.	.	.
COc1ccc(CN2C(=O)Cc3c2nc(N)c2c(N)nc(N4CCOCC4)c(C#N)c32)cc1	0%	7.9µM*	-4%	19%	.	?
SMILES	POLK inh	Pol iota inh	APE1 inh	Pol beta inh	L3MBTL1 inh	Pol eta inh
O=C1C(Cl)=C(N2CCN(c3ccccc3[N+](=O)[O-])CC2)C(=O)c2ccccc21	-6%	7.9µM*	-8%	28%	?	?
COc1ccc2[nH]c3nc(SCC(=O)Nc4cccc(NC(C)=O)c4)nnc3c2c1	-20%	?	-24%	35µM*	1%	0%
Cc1cccc2[nH]cc(/C=C3/C=Nc4ccccc43)c12	-22%	45%	.	.	.	.
NC(=O)c1c(NC(=O)c2cc3ccccc3o2)sc2c1CCC2	-32%	?	10%	50µM*	-3%	?
CC(=O)OCC1CC(COC(C)=O)C(COC(C)=O)CC1COC(C)=O (configuration not stated)	0%	4%	.	.	.	-21%
C/C(N)=C(/C#N)C(=O)CSc1ncnc2ccccc12	-6%	31%	3%	?	-8%	?
N#Cc1ccccc1Cn1c(=O)n(Cc2ccc(C(=O)NCc3ccco3)cc2)c(=O)c2sccc21	-26%	-6%	-4%	?	?	-15%
Cn1c(/C(C#N)=C/c2ccccc2Br)nc2ccccc21	?	79µM*	.	6%	.	.
Nc1cc(S(=O)(=O)O)cc2ccc(S(=O)(=O)O)cc12	-24%	?	.	.	.	?
COc1cc2c(cc1OC)C(=O)C(c1ccc3c(c1)OCO3)CC2 (configuration not stated)	.	.	.	.	.	-5%
CC1=NN(c2nc(-c3ccc(C)cc3)cs2)C(=O)C1N=Nc1cccc(O)c1 (configuration not stated)	?	?	-1%	13µM*	?	?
CCOC(=O)Cn1ccc(NC(=O)c2ccc3c(c2)OCO3)n1	2%	0%	-2%	14%	.	-9%
Cc1nc2ccn(Cc3cccs3)c(=O)c2cc1C(=O)NCc1ccc(Br)cc1	-1%	?	.	-12%	.	-2%
O=C(NC(=S)Nc1ccc(Cl)c(C(=O)O)c1)c1ccc(OCc2ccccc2)cc1	7%	38%	9%	-22%	.	-15%
CC(C)(C)N[S+](=O)([O-])c1cccc(-c2nnc(SCc3ccc(C(=O)O)cc3)n2-c2ccc(F)cc2)c1	.	.	26%	.	.	.
CCc1ccc(NS(=O)(=O)c2ccc3[nH]cc(C(=O)N4CCc5ccccc54)c(=O)c3c2)cc1	?	-65%	16%	18µM*	?	?
COC(=O)C1=CO[C@@H](O[C@@H]2OC(CO)[C@@H](O)[C@@H](O)[C@@H]2O)C2C1CC[C@]2(C)O (some centres not stated)	-2%	22%	.	.	.	-16%
O=C(OCCc1ccccc1)c1cc(O)c(O)c(O)c1	45µM*	?	-9%	.	?	5%
Cc1nc2c(C(=O)NCc3ccccc3Cl)c[nH]n2c(=O)c1Cc1cccc(Cl)c1	-42%	56µM*	.	56µM*	.	?
CCOc1ccc(CCNC(=O)c2cnc3sc(N4CCCCCC4)nn3c2=O)cc1	-1%	89µM*	.	-9%	.	-12%
COc1ccc(-c2cc(=O)c3cc(C)ccc3[nH]2)cc1	-11%	79µM*	?	4%	7%	9%
COc1cc2cc3c(N)c(C(=O)NCc4ccco4)sc3nc2cc1OC	?	?	?	?	-2%	?
